From PubChem BioAssay
Values without a mark were called inactive. The list shows a part of the results. Activity calls are given as the source filed them.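 How the source made its calls, unless noted: active means mean inhibition above a cutoff equal to the average over all tested compounds plus one standard deviation (cut at about 70% in these data); inactive means the rest.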

How the values were obtained:
[1] = biological target: Photoreceptor-specific nuclear receptor (Homo sapiens) (UniProt Q9Y5X4); experiment: retest of NR2E3-NCOR disrupting agonists – cell-based, luminescence, CHO-S two-hybrid, confirmation (AID 624378;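 active means average inhibition above a cutoff equal to the mean inhibition of all tested compounds plus one SD, cut at about 70% in these data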;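 further: 0% = DMSO in NR2E3 cells and 100% = DMSO in cells lacking NR2E3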); conditions: CHO-S mammalian two-hybrid NR2E3-NCOR, luciferase luminescence; at 3.98 µM; stronger effect = higher value
Photoreceptor-specific nuclear receptor (Homo sapiens), sequence (Q9Y5X4 whole entry, looked up, the tested form may be a part): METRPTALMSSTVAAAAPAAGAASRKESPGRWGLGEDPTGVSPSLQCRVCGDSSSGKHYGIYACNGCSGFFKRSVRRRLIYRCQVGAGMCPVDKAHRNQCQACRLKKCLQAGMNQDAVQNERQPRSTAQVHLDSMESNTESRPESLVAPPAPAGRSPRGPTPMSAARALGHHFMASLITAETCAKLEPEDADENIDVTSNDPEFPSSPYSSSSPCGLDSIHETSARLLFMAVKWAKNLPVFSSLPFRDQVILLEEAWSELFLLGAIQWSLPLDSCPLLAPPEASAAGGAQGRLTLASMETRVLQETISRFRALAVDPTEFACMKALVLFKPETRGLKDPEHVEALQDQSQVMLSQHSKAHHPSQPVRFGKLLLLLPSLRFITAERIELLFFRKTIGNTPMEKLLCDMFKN

[2] = nonselective effects on VP16 transactivation – cell-based, luminescence, CHO-S, high throughput, counter-screen for NR2E3 agonist project, confirmation (AID 624379); conditions: CHO-S GAL4-VP16 luciferase reporter, at 3.98 µM, stronger effect = higher value;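 further: 0% = DMSO with VP16-transfected cells and 100% = DMSO with cells lacking VP16; higher means less reporter light so more repression of VP16 activity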
[3] = system: transactivating tegument protein VP16 (Human herpesvirus 1); experiment: compounds suppressing VP16-driven luciferase signal – cell-based, luminescence, single concentration, counter-screen for SRC2 inhibitor project (AID 652007; in the data active means inhibition above about 36%); conditions: cell-based VP16 transactivation luciferase reporter, at 8.9 µM, stronger effect = higher value
[4] = biological target: Nuclear receptor coactivator 2 (Homo sapiens) (UniProt Q15596); experiment: inhibition of GAL4-SRC2 driven luciferase expression – cell-based, luminescence, HEK293, triplicate, confirmation (AID 652008;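 active means mean inhibition above 46.5%, the solvent-only control mean plus 3 SD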;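 further: 0% = DMSO-treated cells and 100% = Gossypol at 36 µM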); conditions: HEK293 GAL4-SRC2 luciferase reporter, at 8.9 µM, stronger effect = higher value
Nuclear receptor coactivator 2 (Homo sapiens), sequence (Q15596 whole entry, looked up, the tested form may be a part): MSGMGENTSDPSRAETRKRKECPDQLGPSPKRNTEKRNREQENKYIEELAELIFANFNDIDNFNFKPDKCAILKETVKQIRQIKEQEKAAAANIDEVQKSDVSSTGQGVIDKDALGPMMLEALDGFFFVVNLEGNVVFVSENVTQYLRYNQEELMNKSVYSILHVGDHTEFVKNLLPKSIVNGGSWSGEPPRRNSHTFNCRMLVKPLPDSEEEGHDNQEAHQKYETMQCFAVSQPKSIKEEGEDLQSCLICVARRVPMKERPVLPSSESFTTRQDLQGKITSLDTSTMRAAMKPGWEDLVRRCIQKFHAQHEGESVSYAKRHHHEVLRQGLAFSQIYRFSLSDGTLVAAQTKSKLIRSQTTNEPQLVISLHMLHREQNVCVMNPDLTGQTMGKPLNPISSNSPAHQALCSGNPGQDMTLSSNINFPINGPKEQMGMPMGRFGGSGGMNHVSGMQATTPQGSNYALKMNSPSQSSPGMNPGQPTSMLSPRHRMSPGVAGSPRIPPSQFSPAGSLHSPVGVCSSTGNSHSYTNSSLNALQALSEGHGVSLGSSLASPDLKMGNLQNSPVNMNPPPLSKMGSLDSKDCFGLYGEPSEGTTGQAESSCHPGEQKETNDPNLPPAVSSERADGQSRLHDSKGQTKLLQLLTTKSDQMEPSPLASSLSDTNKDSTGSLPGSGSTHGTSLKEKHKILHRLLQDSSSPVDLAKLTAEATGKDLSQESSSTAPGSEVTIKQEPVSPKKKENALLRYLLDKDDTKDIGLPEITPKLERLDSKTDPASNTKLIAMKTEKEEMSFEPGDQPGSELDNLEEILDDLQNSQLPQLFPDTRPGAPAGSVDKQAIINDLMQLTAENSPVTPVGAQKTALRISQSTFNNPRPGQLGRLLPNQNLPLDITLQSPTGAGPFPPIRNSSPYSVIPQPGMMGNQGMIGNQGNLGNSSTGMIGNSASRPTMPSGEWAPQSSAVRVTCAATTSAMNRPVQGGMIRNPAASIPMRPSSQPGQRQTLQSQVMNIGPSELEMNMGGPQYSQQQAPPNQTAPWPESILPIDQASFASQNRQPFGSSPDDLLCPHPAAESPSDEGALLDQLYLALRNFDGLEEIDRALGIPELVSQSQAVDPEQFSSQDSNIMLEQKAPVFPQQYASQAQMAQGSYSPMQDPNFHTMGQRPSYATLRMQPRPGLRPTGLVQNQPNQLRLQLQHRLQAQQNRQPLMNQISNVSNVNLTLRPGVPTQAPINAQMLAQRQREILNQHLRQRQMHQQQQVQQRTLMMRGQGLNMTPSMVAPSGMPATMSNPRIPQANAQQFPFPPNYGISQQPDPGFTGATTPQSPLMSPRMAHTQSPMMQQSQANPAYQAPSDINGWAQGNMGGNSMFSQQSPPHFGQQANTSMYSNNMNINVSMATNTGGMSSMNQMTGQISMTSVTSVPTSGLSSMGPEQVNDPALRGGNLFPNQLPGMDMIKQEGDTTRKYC

[5] = StAR promoter reporter inhibitors, counter-screen for LRH-1 inverse agonist project, cell-based, luminescence, high throughput (AID 651611; in the data active means inhibition above about 28%); conditions: StAR promoter luciferase reporter counterscreen, at 3.6 µM, stronger effect = higher value
[6] = biological target: Nuclear receptor subfamily 5 group A member 2 (Homo sapiens) (UniProt O00482); experiment: NR5A2 activity suppression in reporter cells – cell-based, luminescence, confirmation (AID 651613; in the data active means inhibition above about 42%;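 further: HEK293T cells co-transfected with LRH-1 and StAR promoter luciferase reporter; 0% = vehicle wells and 100% = parental cells lacking receptor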); conditions: cell-based LRH-1 luciferase reporter, inverse agonism; at 3.6 µM; stronger effect = higher value
Nuclear receptor subfamily 5 group A member 2 (Homo sapiens), sequence (O00482 whole entry, looked up): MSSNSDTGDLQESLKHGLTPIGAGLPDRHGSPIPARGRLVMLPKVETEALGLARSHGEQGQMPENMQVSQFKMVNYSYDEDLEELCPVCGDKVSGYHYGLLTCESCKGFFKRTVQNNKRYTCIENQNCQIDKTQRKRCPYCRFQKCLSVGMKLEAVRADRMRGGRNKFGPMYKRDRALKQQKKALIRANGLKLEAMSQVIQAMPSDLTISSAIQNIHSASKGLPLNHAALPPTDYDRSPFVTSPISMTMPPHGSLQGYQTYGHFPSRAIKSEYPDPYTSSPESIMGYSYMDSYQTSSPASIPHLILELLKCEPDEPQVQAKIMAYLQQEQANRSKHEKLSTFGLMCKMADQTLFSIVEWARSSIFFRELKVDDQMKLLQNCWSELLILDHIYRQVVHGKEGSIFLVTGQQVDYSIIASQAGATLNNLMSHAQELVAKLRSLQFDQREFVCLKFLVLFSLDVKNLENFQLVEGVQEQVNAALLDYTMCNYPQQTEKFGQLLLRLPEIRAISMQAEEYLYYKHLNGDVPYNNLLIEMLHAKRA

[7] = biological target: Steroidogenic factor 1 (Homo sapiens) (UniProt Q13285); experiment: inverse agonism at SF1 nuclear receptor – cell-based, luminescence, high throughput, counter-screen for LRH-1 inverse agonist project (AID 651614; in the data active means inhibition above about 44%;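 further: cells cotransfected with StAR promoter reporter and SF1 expression vector; 0% = vehicle on cells with receptor and 100% = vehicle on cells lacking receptor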); conditions: cell-based SF1 luciferase reporter, at 3.6 µM, stronger effect = higher value
Steroidogenic factor 1 (Homo sapiens), sequence (Q13285 whole entry, looked up, the tested form may be a part): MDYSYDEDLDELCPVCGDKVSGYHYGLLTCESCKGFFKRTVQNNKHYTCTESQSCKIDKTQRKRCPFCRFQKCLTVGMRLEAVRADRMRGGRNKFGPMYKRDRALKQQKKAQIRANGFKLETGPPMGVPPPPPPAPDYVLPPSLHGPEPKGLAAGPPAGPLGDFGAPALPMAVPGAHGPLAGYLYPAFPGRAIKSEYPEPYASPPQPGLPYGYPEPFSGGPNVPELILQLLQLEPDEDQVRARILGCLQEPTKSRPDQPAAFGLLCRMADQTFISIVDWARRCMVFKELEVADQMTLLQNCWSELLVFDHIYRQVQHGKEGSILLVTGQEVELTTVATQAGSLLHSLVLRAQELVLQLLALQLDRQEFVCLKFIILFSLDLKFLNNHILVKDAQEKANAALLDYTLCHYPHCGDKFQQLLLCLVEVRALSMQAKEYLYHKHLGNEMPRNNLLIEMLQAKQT

[8] = compounds suppressing VP16-driven luciferase signal – cell-based, luminescence, high throughput, counter-screen for LRH-1 inverse agonist project (AID 651615; in the data active means inhibition above about 33%); conditions: Gal4-VP16 luciferase reporter cells, at 3.6 µM, stronger effect = higher value
[9] = VP16-driven transactivation reporter suppression – cell-based, luminescence, HEK293, counter-screen for COUP-TFII antagonist project (AID 687007; in the data active means inhibition above about 13%); conditions: HEK293 Gal4-VP16 luciferase reporter, at 8.5 µM, stronger effect = higher value
[10] = biological target: COUP transcription factor 2 (Homo sapiens) (UniProt P24468); experiment: retest of COUP-TFII reporter suppressors – cell-based, luciferase reporter, HEK293, triplicate, confirmation (AID 687008;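 active means mean inhibition over three repeats above a set limit taken from the earlier primary screen, cut at about 38% in these data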;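 further: 100% = cells given the luciferase reporter alone without the COUP-TF2 vector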); conditions: HEK293 NGFI-A luciferase reporter, luminescence; at 8.5 µM; stronger effect = higher value
COUP transcription factor 2 (Homo sapiens), sequence (P24468 whole entry, looked up): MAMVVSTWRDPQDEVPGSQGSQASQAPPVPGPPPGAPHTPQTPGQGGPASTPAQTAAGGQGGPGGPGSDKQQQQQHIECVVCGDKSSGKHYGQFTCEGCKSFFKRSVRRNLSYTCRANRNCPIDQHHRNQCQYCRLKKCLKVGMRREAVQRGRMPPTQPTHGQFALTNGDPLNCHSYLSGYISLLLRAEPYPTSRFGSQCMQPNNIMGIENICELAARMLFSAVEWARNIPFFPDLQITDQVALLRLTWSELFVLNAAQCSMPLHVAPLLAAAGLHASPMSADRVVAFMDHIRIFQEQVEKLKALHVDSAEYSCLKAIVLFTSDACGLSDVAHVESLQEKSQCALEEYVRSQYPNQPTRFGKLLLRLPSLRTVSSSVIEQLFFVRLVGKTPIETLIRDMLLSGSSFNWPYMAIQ

[11] = reduced OD of V66 E. coli with T4 gene 2 phage – absorbance, RecBCD inhibitor project, confirmation (AID 651982;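 active means mean inhibition over triplicates exceeding the hit threshold derived in the original primary screen, cut at about 11% in these data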); conditions: E. coli V66 + T4 2- phage, growth OD; at 11.9 µM; stronger effect = higher value
[12] = bacterial growth inhibition – absorbance, high throughput, counter-screen for RecBCD inhibitor project (AID 651983; in the data active means inhibition above about 20%;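 further: E. coli strain V66 grown with compound alone and no phage infection; 0% = bacteria with DMSO vehicle only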); conditions: E. coli viability, absorbance (OD) growth; at 11.9 µM; stronger effect = higher value
[13] = reduced optical density, T4-challenged addAB+ bacteria – absorbance, E. coli V3065, T4 phage, counter-screen for RecBCD inhibitor project, confirmation (AID 651984;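 active means mean inhibition above the solvent-only control wells' mean plus 3 SD, cut at about 22% in these data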;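 further: higher means less bacterial growth from phage killing when AddAB is blocked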); conditions: E. coli expressing H. pylori AddAB + T4 phage, OD growth; at 11.9 µM; stronger effect = higher value; gene 2 mutant T4, recBCD-deleted host
[14] = system: DAF-12 nuclear receptor (Heterodera glycines), GAL4-LBD fusion; experiment: hgDAF-12 GAL4 fusion reporter activation, retest – cell-based, luminescence, HEK293, GAL4-LBD fusion, confirmation (AID 743050;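 active means mean activation over triplicate wells above the hit cutoff derived from the earlier primary screen, cut at about 11% in these data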;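 further: 0% = DMSO low control and 100% = 2 mM sodium butyrate high control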); conditions: HEK293 GAL4-hgDAF12 luciferase reporter, agonist mode; at 6.8 µM; stronger effect = higher value; percent of butyrate response
[15] = biological target: Oxysterols receptor LXR-beta (Homo sapiens) (UniProt P55055); experiment: nonspecific reporter activation via LXR – cell-based, luminescence, HEK293, H. glycines campaign, counter-screen for hgDAF-12 agonist project, confirmation (AID 743051;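 active means mean activation of the triplicate above a set limit carried over from the primary screen, none filed active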); conditions: HEK293 Gal4-LXR luciferase reporter, 24 h; at 6.8 µM; stronger effect = higher value
Oxysterols receptor LXR-beta (Homo sapiens), sequence (P55055 whole entry, looked up, the tested form may be a part): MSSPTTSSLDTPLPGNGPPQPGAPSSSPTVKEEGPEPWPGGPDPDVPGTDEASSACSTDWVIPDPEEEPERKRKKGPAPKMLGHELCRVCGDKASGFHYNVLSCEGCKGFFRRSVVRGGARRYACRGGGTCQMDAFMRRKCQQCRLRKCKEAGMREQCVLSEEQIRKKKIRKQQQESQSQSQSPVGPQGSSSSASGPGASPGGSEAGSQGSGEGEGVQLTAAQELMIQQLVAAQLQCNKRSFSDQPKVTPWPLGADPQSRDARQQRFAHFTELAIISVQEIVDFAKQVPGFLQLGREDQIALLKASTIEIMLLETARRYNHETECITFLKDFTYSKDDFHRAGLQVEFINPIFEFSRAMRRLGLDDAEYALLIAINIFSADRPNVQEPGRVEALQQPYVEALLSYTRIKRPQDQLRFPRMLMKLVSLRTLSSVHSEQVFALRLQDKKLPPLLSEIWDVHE

COc1ccc(C(=O)NC2CCCc3c2cnn3-c2cccc(C)c2C)c(OC)n1 (stereo not drawn)
inhibition [1]: 89.6% (active)
inhibition [2]: 74.1% (active)
inhibition [3]: -6.55%
inhibition [4]: 19.8%

COc1ccc(CNc2ncnc3ccccc23)cc1
inhibition [1]: 82.4% (active)
inhibition [2]: 75.7% (active)
inhibition [5]: 11.2%
inhibition [6]: 63.6% (active)
inhibition [7]: 55.6% (active)
inhibition [8]: 62.8% (active)
inhibition [9]: 0.55%
inhibition [10]: 47.6% (active)

CCC(C)N1C(=O)S/C(=C/c2ccc(Sc3nc4ccccc4[nH]3)o2)C1=O (stereo not drawn)
inhibition [1]: 85.7% (active)
inhibition [2]: 69.8%

S=C(NN=Cc1ccccn1)Nc1ccccn1
inhibition [1]: 79.5% (active)
inhibition [2]: 14.3%

COc1ccccc1-n1nnnc1S(=O)(=O)Cc1ccc(Cl)cc1
inhibition [1]: 10.2%
inhibition [2]: 19%
inhibition [5]: 41.7% (active)
inhibition [6]: 51.6% (active)
inhibition [7]: 40.4%
inhibition [8]: 34.2% (active)

Cc1ccc(OCC(=O)c2cc(C)n(Cc3ccco3)c2C)c([N+](=O)[O-])n1
inhibition [1]: 67.8%
inhibition [2]: 52.5%
inhibition [3]: 23.6%
inhibition [4]: 37.4%

COc1ccc(S(=O)(=O)NCCCCOc2ccc(Cl)cc2)cc1
inhibition [1]: 97.5% (active)
inhibition [2]: 86.5% (active)

Cc1ccc(CS(=O)(=O)c2ncc(Cl)c(C(=O)Nc3nnc(C)s3)n2)cc1
inhibition [1]: 30.6%
inhibition [2]: -7.39%
inhibition [3]: 27.1%
inhibition [4]: 55% (active)

O=C(/C=C/c1ccc([N+](=O)[O-])o1)NNC(=O)c1ccc(F)cc1
inhibition [1]: 83.5% (active)
inhibition [2]: 18.6%
inhibition [11]: 27.6% (active)
inhibition [12]: 44.5% (active)
inhibition [13]: 104% (active)

CCn1c(CNC(=O)c2cc(OC)c(OC)c(OC)c2)cc2cc(C)ccc21
inhibition [1]: 85.2% (active)
inhibition [2]: 71% (active)
inhibition [9]: 4.19%
inhibition [10]: 15.9%

CCCCCc1c(-c2ccc(OC)c(OC)c2)ncn1CCc1ccccc1OC
inhibition [1]: 73.5% (active)
inhibition [2]: 35.4%
inhibition [9]: 4.25%
inhibition [10]: 25.6%

CCOC(=O)CC1(NC(=O)c2cc(COc3cncc(Cl)c3)on2)CCCCC1
inhibition [1]: 20.2%
inhibition [2]: 44.2%

O=S(=O)(c1cccc(Cn2nnc(-c3ccc(F)cc3)n2)c1)N1CCOCC1
inhibition [1]: 34.9%
inhibition [2]: 39.4%

Cc1ccnc(NC(=O)C2CCN(S(=O)(=O)c3c(C)c(C)cc(C)c3C)CC2)c1
inhibition [1]: 83.3% (active)
inhibition [2]: 21.8%
inhibition [5]: 6.87%
inhibition [6]: 36.1%
inhibition [7]: 13.2%
inhibition [8]: 21.5%
activation [14]: 7.81%
activation [15]: 0.16%

Cc1nc2c(OCc3cccc(Cl)c3)cccn2c1N(C)CC1CC1
inhibition [1]: 1.83%
inhibition [2]: 19.3%

Cc1[nH]n(-c2cccc(Cl)c2)c(=O)c1-c1ccc(Cl)cc1
inhibition [1]: 97.8% (active)
inhibition [2]: 71.3% (active)

Cc1ccc(S(=O)(=O)N2CCN(c3ncnc4ccccc34)CC2)cc1
inhibition [1]: 94.1% (active)
inhibition [2]: 80.5% (active)

N#C[C@]1(S(=O)(=O)c2ccccc2)C[C@@H]2ON=C(c3cccc(Br)c3)[C@@H]2C1
inhibition [1]: 88.5% (active)
inhibition [2]: 75.2% (active)
inhibition [9]: 2.59%
inhibition [10]: 14.3%

Cc1cc(C(=O)NC2CCCc3c2cnn3-c2cccc(C)c2C)c(C)o1 (stereo not drawn)
inhibition [1]: 72.7% (active)
inhibition [2]: 69.9%
inhibition [9]: -2%
inhibition [10]: 26.8%

COc1ccc(C(=O)NNC(=S)NC(=O)c2ccccc2[N+](=O)[O-])cc1
inhibition [1]: 3.63%
inhibition [2]: -6.68%

CCc1cc2c(NC3CCCC3)ncnc2s1
inhibition [1]: 88.5% (active)
inhibition [2]: 64%
inhibition [9]: 5.31%
inhibition [10]: 29.9%

CCCC1CCC(=NNC(=S)NCCc2ccccc2)CC1 (stereo not drawn)
inhibition [1]: 3.69%
inhibition [2]: -1.56%

O=C(NCc1cccc(C(F)(F)F)c1)c1cc(-c2ccccc2)nn1CC1CC(c2cccnc2)=NO1 (stereo not drawn)
inhibition [5]: 13%
inhibition [6]: 36.4%
inhibition [7]: 32.1%
inhibition [8]: 6.07%

Cc1nc2ccccc2n1Cc1ccc(Cl)cc1
inhibition [5]: 8.73%
inhibition [6]: 56.1% (active)
inhibition [7]: 54.1% (active)
inhibition [8]: 47% (active)

COc1ccc(NC(=O)COC(=O)c2c(-c3ccccc3)noc2C)cc1
inhibition [5]: 15.3%
inhibition [6]: 63% (active)
inhibition [7]: 66.1% (active)
inhibition [8]: -5.04%

Cc1cccc(NC(=O)CSC2=NN3CCCC(=O)N=C3S2)c1C
inhibition [5]: -10.1%
inhibition [6]: 53.1% (active)
inhibition [7]: 49% (active)
inhibition [8]: -5.97%

COc1ccc(C2=CC(=O)OC3(CCCCC3)O2)cc1
inhibition [5]: 15.4%
inhibition [6]: 63.9% (active)
inhibition [7]: 45.4% (active)
inhibition [8]: 6.01%

CC(=O)N1CCc2c(sc(NC(=O)c3ccc([N+](=O)[O-])o3)c2C#N)C1
inhibition [5]: -28.6%
inhibition [6]: 36%
inhibition [7]: 43.8% (active)
inhibition [8]: -119%
